Source: PubChem BioAssay (NCATS)

Each compound was assayed against Glucocorticoid receptor (Homo sapiens) (UniProt P04150) (assay: GR-GFP Redistribution (AID 450)). Conditions: U2OS GR-GFP nuclear translocation, laser cytometry, 2 h; series mostly up to 20.6 µM;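 active = compounds whose dose series gives a full or clear partial fitted curve of increased nuclear translocation; inconclusive = weak partial curve or effect only at the top dose; inactive = no dose-dependent translocation response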.
Potency is the fitted concentration of half-maximal effect.

Sequence of Glucocorticoid receptor (Homo sapiens) (P04150 whole entry, looked up): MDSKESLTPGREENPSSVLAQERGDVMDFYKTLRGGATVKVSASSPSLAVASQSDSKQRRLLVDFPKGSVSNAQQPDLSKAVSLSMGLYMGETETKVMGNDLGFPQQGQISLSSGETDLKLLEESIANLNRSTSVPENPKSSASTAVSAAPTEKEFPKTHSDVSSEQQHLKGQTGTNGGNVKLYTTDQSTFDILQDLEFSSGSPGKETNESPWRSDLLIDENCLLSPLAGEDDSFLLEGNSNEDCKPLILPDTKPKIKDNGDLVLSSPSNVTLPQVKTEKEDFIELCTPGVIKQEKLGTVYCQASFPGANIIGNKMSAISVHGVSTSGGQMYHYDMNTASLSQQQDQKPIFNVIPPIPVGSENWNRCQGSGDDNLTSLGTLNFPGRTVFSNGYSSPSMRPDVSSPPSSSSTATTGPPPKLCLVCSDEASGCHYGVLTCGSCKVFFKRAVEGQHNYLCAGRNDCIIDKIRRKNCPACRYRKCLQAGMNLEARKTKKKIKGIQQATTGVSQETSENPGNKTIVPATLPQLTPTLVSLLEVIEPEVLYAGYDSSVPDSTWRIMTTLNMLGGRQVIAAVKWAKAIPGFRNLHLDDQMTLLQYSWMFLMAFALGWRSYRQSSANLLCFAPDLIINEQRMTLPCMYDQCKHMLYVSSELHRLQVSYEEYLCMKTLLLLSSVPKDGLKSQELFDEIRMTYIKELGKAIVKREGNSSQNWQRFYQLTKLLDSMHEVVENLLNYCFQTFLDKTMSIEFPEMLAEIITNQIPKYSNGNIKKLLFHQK

Potency, inactive:
COc1ccc2[nH]c(C)c(C(=O)CN3CCN(C(=O)c4ccco4)CC3)c2c1 > 20.6 µM
CCN(CC)CCCN1C(=O)C(=O)/C(=C(/O)c2ccc(Cl)cc2)C1c1ccccn1 (stereo not given) > 20.6 µM
CCC(NC(=O)Nn1cnnc1)(C(F)(F)F)C(F)(F)F > 20.6 µM
CCNc1nc(NC(C)C)nc(N(C#N)C(C)C(=O)N(C)C)n1 (stereo not given) > 20.6 µM
Cc1cc(=O)oc2cc(OCCSCCN3CCOCC3)ccc12 > 20.6 µM
CCc1nc(NCCN2CCOCC2)c(C#N)c2c1CCCC2 > 20.6 µM
COc1cccc(C2C(C(=O)c3cccs3)=C(O)C(=O)N2c2cc(C)on2)c1 (stereo not given) > 20.6 µM
COCCNc1oc(-c2ccc(C)cc2)nc1C#N > 20.6 µM
COc1cc(C)nc(Oc2ccc(=O)[nH]n2)n1 > 20.6 µM
COc1cccc(-c2nnc3sc(-c4ccc(Cl)cc4)nn23)c1 > 20.6 µM
CNc1oc(-c2ccc(Cl)cc2)nc1C#N > 20.6 µM
COC(=O)C(NC(C)=O)(Nc1nc2ccc(S(C)(=O)=O)cc2s1)C(F)(F)F (stereo not given) > 20.6 µM
CCN(CC)CCN1C(=O)C(=O)/C(=C(/O)c2ccc(C)cc2)C1c1cccnc1 (stereo not given) > 20.6 µM
Cn1c(SCC(=O)NCc2ccccc2)nc2ccccc21 > 20.6 µM
CCNC(=O)COn1c(SCC(=O)NCC)nc2ccccc2c1=O > 20.6 µM
CC(C(=O)N1CCCCC1)N1C(=O)c2ccccc2C1=O (stereo not given) > 20.6 µM
CCOC(=O)c1[nH]c2ccc(C)cc2c1N > 20.6 µM
CCN(CC)CCN1C(=O)C(=O)/C(=C(/O)c2ccc(OC(C)C)cc2)C1c1ccncc1 (stereo not given) > 20.6 µM
CCOC(=O)c1c(C)cccc1OCC(N)=O > 20.6 µM
Cc1cc(N2C(=O)C(=O)/C(=C(/O)c3ccccc3)C2c2cccs2)no1 (stereo not given) > 20.6 µM
CC(C)CNc1nc2c(c(=O)n(C)c(=O)n2C)n1Cc1cccc(Br)c1 > 20.6 µM
CCOC(=O)c1c(C)n(C)c2ccc(OC)c(NC(=O)c3cccs3)c12 > 20.6 µM
Cc1cc2c(c(=O)o1)C(Cc1ccccc1)C(C#N)=C(N)O2 (stereo not given) > 20.6 µM
O=C(O)c1c[nH]c2ccc(S(=O)(=O)N3CCOCC3)cc12 > 20.6 µM
COc1ccc(-c2nnc3sc(COc4ccccc4)nn23)cc1 > 20.6 µM
Nc1nc(NC(=O)c2cccs2)nn1-c1ccccc1 > 20.6 µM
CCOC(=O)CSC1=C(C#N)C(c2ccc(C)cc2)C(C(=O)OC)C(=O)N1 (stereo not given) > 20.6 µM
CCN1CCc2c(C#N)c(NCc3ccccc3)nc(N(CC)CC)c2C1 > 20.6 µM
CC(=O)N[C@H]1C[C@@H]1c1ccccc1 > 20.6 µM
CCOC(=O)C1=C(C)NC(=O)C1CC(=O)Nc1ccccc1 (stereo not given) > 20.6 µM
O=C(NCCC1=CCCCC1)c1ccc(=O)oc1 > 20.6 µM
O=C(CC(c1ccc(F)cc1)c1ccco1)N1CCCC1 (stereo not given) > 20.6 µM
Cn1c(=O)c2c(nc(NCc3ccc4c(c3)OCO4)n2Cc2ccccc2Cl)n(C)c1=O > 20.6 µM
CCOC(=O)N1CCN(C2OC(=O)c3ccccc32)CC1 (stereo not given) > 20.6 µM
CCN(CC)CCCN1C(=O)C(=O)/C(=C(/O)c2ccc(C)cc2)C1c1ccccn1 (stereo not given) > 20.6 µM
CC(=O)Nc1ccc(S(=O)(=O)Nc2nc3n(n2)C(c2ccccc2)CC(=O)N3)cc1 (stereo not given) > 20.6 µM
CC1CCCCN1C(=O)C12CCC(C)(/C(=N/O)C1)C2(C)C (stereo not given) > 20.6 µM
CCc1nc(N2CCN(C(=O)c3ccccc3)CC2)c(C#N)c2c1COC(C)(C)C2 > 20.6 µM
CCCC(=O)Nc1sc2c(c1C#N)CCCC2 > 20.6 µM
Nn1c(SCC(=O)Nc2ccc3c(c2)OCCO3)nnc1C(F)(F)F > 20.6 µM
